The record followed here is PubChem BioAssay AID504832 (National Center for Advancing Translational Sciences (NCATS), 2011).

Hit rate of the full screen: of about 310,000 compounds, about 18,000 (5.8%) were called active. Not shown: some 22% with an inconclusive outcome. The full list was thinned out, with actives kept by preference. Values without a mark were called inactive. Calls follow the shape of the dose curve; as a rule, active = well fitted inhibition curve with a large enough effect; inconclusive = small, poorly fitted or top-dose-only effect, or another doubt; inactive = no such curve, though single readings can be large or run the other way.
% is scaled to controls: 0 for no effect and ±100 for the full control effect; potency is read from the fitted curve at half-maximal effect.

The test in a line: Primary qHTS for delayed death inhibitors of the malarial parasite plastid, 48 hour incubation. The settings on record: P. falciparum luciferase growth in erythrocytes; series mostly up to 28.7 µM; activity change, negative = inhibition: at the top concentration. An excerpt: The goal of this screen is to discover new antimalarial compounds that act by inhibiting the development of the apicoplast in the malarial parasite Plasmodium falciparum. The biochemical processes that make this organelle essential for erythrocytic stage parasites are not well understood. However, antibiotics such as azithromycin and tetracycline, which target the apicoplast translational machinery, have a potent antimalarial effect.
We have developed a cell-based assay that measures parasite growth based on the expression of an integrated copy of a firefly luciferase reporter. To detect small molecules that cause this "delayed death" phenotype, erythrocytes infected with the luciferase-expressing parasites were incubated with compounds for either one or two generations, corresponding to 48 and 96 hours, respectively. Compounds that inhibit parasite growth in the second generation, but not the first, should be enriched in antimalarials that target the apicoplast. Growth inhibition is detected by a decrease in luciferase activity.
Assay Provider: David Fidock and Eric Ekland, Columbia University
Keywords: NIH Roadmap, MLPCN, MLI, MLSMR, qHTS, NCGC, qHTS, malaria, luciferase, viability
Four microliters of culture medium (RPMI 1640 with 0.5% w/v Albumax (GIBCO), 24 mM sodium bicarbonate and 10 ug/mL gentamycin) were dispensed by a Multi-drop Combi into white solid 1536-well plates (Grenier) and 23 nL compound was added by a pin tool. Four microliters of infected erythrocytes (2% hematocrit, 0.1% parasitemia final concentration) in culture medium were dispensed and the plates incubated for 48 hours at 37 C in 5% CO2. Two microliters of luciferase detection reagent was added and luminescence was detected by a ViewLux (PerkinElmer) reader.
As to `CCNC(=S)Nc1cccc(Cl)c1C`, the “activity change, negative = inhibition” value is -16.4%.
Consider `Cc1ccc(CNC(=O)C(=O)c2cn(CC(=O)N3CCOCC3)c3ccccc23)cc1`, for which the “activity change, negative = inhibition” value is 47.3%.
Turning to `C=CCn1c(=O)c(C(=O)Nc2ncccc2O)c(O)c2ccccc21`, the “activity change, negative = inhibition” value is 61.6%.
Consider `Cc1cc(O)c(C2(O)C(=O)Nc3ccccc32)cc1C` (stereo unspecified), for which the “activity change, negative = inhibition” value was -8.28%.
`CCn1c2ccccc2c2cc(NC(=O)C/C(C)=N/NC(=O)c3ccccc3N)ccc21`: the Potency is 11.7 µM (active).
`C#CCOCCOCCOCCNc1nc(N2CCN(C(=O)CCCCCCCCCCNC(=O)[C@H]([C@@H](C)CC)n3cc(CCCCN=C(N)N)nn3)CC2)nc(N2CCN(C(=O)CCCCCCCCCCNC(=O)[C@H](CO)n3cc(CCCSC)nn3)CC2)n1`: the Potency is 0.329 µM (active).
With `COC(=O)c1c(C)[nH]c(C(=O)/C=C/c2ccc(Cl)cc2)c1C`, the Potency is 4.65 µM (active).
Consider `CCOc1ccc(-n2c(SCC(=O)OC)nc3sc4c(c3c2=O)CCN(C)C4)cc1`, for which the Potency is 0.928 µM (active).
With `CCOC(=O)c1c(-c2ccccc2)oc2ccc(OCC(=O)NN)cc12`, the “activity change, negative = inhibition” value is -45.7%.
For `C=CCNC(=S)N/N=C/c1ccc(OCc2ccccc2)cc1`, the “activity change, negative = inhibition” value was -2.98%.
On the same count and under the same terms, as for `CCOc1ccc(S(=O)(=O)Nc2ccc(OC)nc2)cc1`, the figure is 8.27%.
Regarding `CCC(C(=O)NC1CCCC1)N(C(=O)Cn1nnc(-c2ccc(C)o2)n1)c1ccc(OC)c(OC)c1` (stereo unspecified), the Potency is 10.4 µM (active).
As for `CCOc1ccc(S(=O)(=O)NCCC(=O)N2CCCCCCC2)cc1`, the “activity change, negative = inhibition” value was 9.99%.
The same measure, in the same setting: as for `COc1ccc(C2CC(c3ccccc3)=NN2C(=O)COC(=O)COc2ccccc2)cc1` (stereo unspecified), the figure is -0.759%; as for `CCCn1c(N)c(C(=O)CSc2nnc3n2CCCCC3)c(=O)[nH]c1=O`, -8.92%.
In the case of `C[N+]12CN3CN(CN(C3)C1)C2`, the Potency is 13.1 µM (active).
For the compound `O=C(CSc1nc2ccccc2c(=O)n1CCCO)NC1CC1`, the “activity change, negative = inhibition” value was 15.6%.
On to `CCCNC(=O)c1ccc(Cl)c(Cl)c1`, for which the “activity change, negative = inhibition” value was 27.8%.
Still for that read-out and setting: to `CCCCOC(=O)Cn1c(=N)n(CCN(CC)CC)c2ccccc21` belongs 19.6%; to `CCC(C)(C)NC(=O)C(c1ccccn1)N(C(=O)c1csnn1)c1ccccc1` (stereo unspecified), 1.07%.
Same read-out and setting: to `C/C(=N\NC(=O)c1cc(-c2ccc(O)cc2)nc2ccccc12)c1cccnc1` belongs -9.54%; to `C=CCc1cccc(/C=N/NC(=O)COc2ccc(-n3cnnn3)cc2)c1O`, -22%; to `Cc1ccc(C2=NN(C(=O)CSc3nc(N)cc(N)n3)C(c3ccco3)C2)cc1` (stereo unspecified), 5.49%.
For `COc1ccc(C(C(=O)NC(C)(C)C)N(C(=O)Cn2nnc3ccccc32)c2ccc(C(C)=O)cc2)cc1O` (stereo unspecified), the “activity change, negative = inhibition” value is -29.7%.
Still for that read-out and setting: as for `CCCn1c(N)c(C(=O)CSc2nc3ccccc3c(=O)n2-c2ccc(OC)cc2)c(=O)[nH]c1=O`, the figure is 0%; as for `O=c1ccn(Cc2ccccc2Cl)cc1`, 15.8%.
Still for that read-out and setting: as for `Nc1nc(NCc2ccccc2)n(-c2ccccc2)n1`, the figure is -9%.
As for `COc1ccccc1NC(=O)CSc1nc2sc3c(c2c(=O)n1-c1ccccc1)CCN(C)C3`, the Potency was 1.65 µM (active).
Turning to `COc1ccc(-c2cc(C(=O)N3CCN(c4ccc(F)cc4)CC3)no2)cc1`, the “activity change, negative = inhibition” value was 1.13%.
Still for that read-out and setting: to `O=C(Nc1nnc(C2CC2)s1)c1cc(Cl)sc1Cl` belongs 10%.
For the compound `CCCOc1ccc(/C=N/NC(=O)C2CC2)c(OCCC)c1`, the Potency was 11.7 µM (active).
`Cc1ccc(CN2C(=O)CCC2C(=O)NCCCN2CCCCC2C)cc1` (stereo unspecified): the “activity change, negative = inhibition” value was 27%.
In the case of `CCOC(=O)Cn1c(O)c(N=NC(=O)CNC(=O)Cc2ccccc2)c2ccccc21`, the “activity change, negative = inhibition” value is 23.2%.
For the compound `CCOc1ccc(-n2c(SCC(N)=O)nnc2-c2ccco2)cc1`, the “activity change, negative = inhibition” value is 12.9%.
For `CCOC(=O)N1CCN(C(=O)c2ccc(S(=O)(=O)c3ccc(C)cc3)c(NC(C)=O)c2)CC1`, the “activity change, negative = inhibition” value was -6.92%.
`CCOc1ccc(S(=O)(=O)Nc2ccc(C(=O)NCCCN3CCCC3=O)cc2)cc1`: the “activity change, negative = inhibition” value was 9.13%.
The same measure, in the same setting: to `COC(=O)c1ccc(CNC(=O)C2CCC(=O)N(Cc3cccc(F)c3)C2)cc1` (stereo unspecified) belongs -0.0903%; to `O=C(NCCCn1ccnc1)c1cc(Br)c(Br)s1`, -13%.
Same read-out and setting: to `CC(C)(C)C(=O)NC1CC2CCCC(C1)N2C(=O)Nc1ccccc1F` (stereo unspecified) belongs 11.9%.
In the case of `COc1ccc(C(=O)OCC(=O)Nc2ccc3[nH]c(=O)[nH]c3c2)c(OC)c1OC`, the “activity change, negative = inhibition” value was 2.5%.
Still for that read-out and setting: as for `COc1ccc(C(=O)Nc2ccnn2C2CCN(Cc3ccncc3)CC2)cc1`, the figure is 24.7%; as for `COC/C=C/C1=CC2=CC(=O)C(C)(OC(=O)CCC(=O)OC)C(=O)C2=CO1` (stereo unspecified), 36.7%.
`O=C(NC(Cc1ccccc1)C(=O)N1CCCC(C(F)(F)F)C1)c1ccccc1` (stereo unspecified): the “activity change, negative = inhibition” value is -0.11%.
The same measure, in the same setting: to `COC(=O)C1=C(c2c(C)noc2C)C[C@@H]2CC[C@H]1N2C(=O)NCc1ccc2c(c1)OCO2` belongs -0.217%; to `O=C(NCc1ccncc1)C(=O)NCC1OCCN1S(=O)(=O)c1ccc(Br)cc1` (stereo unspecified), 9.05%.
Still for that read-out and setting: to `COc1ccc(CCNC(=O)COC(=O)Cc2cccc(F)c2)cc1` belongs -17.1%.
The same measure, in the same setting: as for `O=C(NCc1ccncc1)c1ccc(NS(=O)(=O)c2cccc([N+](=O)[O-])c2)cc1`, the figure is 16.4%.
As to `Cc1ccc(/C=N/NC(=O)CN2CCN(Cc3ccccc3)CC2)s1`, the “activity change, negative = inhibition” value was 51%.
As for `O=C(Nc1cccc(OC(=O)N2CCCCC2)c1)N1CCOCC1`, the Potency is 10.4 µM (active).
As to `Cc1nc2nc(SCC(=O)Nc3cccc(F)c3)[nH]c2cc1Br`, the “activity change, negative = inhibition” value is 39.1%.
On to `COc1cccc(NC(=O)C2c3cc(OC)c(OC)cc3C(=O)N(C)C2c2cccnc2)c1` (stereo unspecified), for which the Potency is 8.28 µM (active).
